Data: the supplement of paper PMC12297408
Where a name gives a salt, the structure may show the parent alone. Hit rate of the full screen: of about 1,300 compounds, about 40 (3%) showed activity. Shown is part of a subset that was picked to be rich in actives. A number with no mark means an inactive call.

Test system: Plasmodium falciparum NF54/iGP1_RE9H ulg8 stage V gametocytes
Experiment: gametocyte viability (luciferase signal relative to DMSO control) (% of DMSO control); higher = less gametocytocidal activity, active = 50 or less
Settings: exposure time: 72 h
Method in brief: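 Compounds from 10 mM DMSO stocks were spotted at nanolitre scale into 96-well plates, and day-12 stage V NF54/iGP1_RE9Hulg8 gametocytes (~2.5% gametocytemia, 3% hematocrit; medium with 0.5% Albumax II) were added to reach 10 µM or 1 µM, one well per concentration. The plates were kept at 37 °C for 72 h. Luminescence was then read on an IVIS Lumina II after mixing 90 µl of culture with 10 µl D-luciferin (30 mg/ml). Viability values are relative to the plate's mean DMSO vehicle signal.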

Row | Compound | gametocyte viability (concentration: 1 µM) | gametocyte viability (concentration: 10 µM)
1 | COc1ccc(/C=C/C(=O)Nc2ccccc2C(=O)O)cc1OC [Tranilast] | 68.5 | 40.9 (active)
2 | CN(Cc1cnc2nc(N)nc(N)c2n1)c1ccc(C(=O)N[C@@H](CCC(=O)O)C(=O)O)cc1 [Methotrexate] | 91.4 | 87.9
3 | N#Cc1cc(NC(=O)C(=O)O)c(Cl)c(NC(=O)C(=O)O)c1 [Lodoxamide] | 91.8 | 102
4 | CC(=O)Nc1c(I)c(C(=O)N[C@H]2C(O)O[C@H](CO)[C@@H](O)[C@@H]2O)c(I)c(N(C)C(C)=O)c1I (some centres not stated) [Metrizamide] | 84.7 | 88.9
5 | C[C@]12CCC(=O)C=C1C=C[C@@H]1[C@@H]2CC[C@@]2(C)[C@H]1CC[C@@]21CCC(=O)O1 [Canrenone] | 80 | 83.7
6 | O=C1CN(/N=C/c2ccc([N+](=O)[O-])o2)C(=O)N1 [Nitrofurantoin] | 83.4 | 82.5
7 | CN(C)c1ccc(O)c2c1C[C@H]1C[C@H]3[C@H](N(C)C)C(=O)C(C(N)=O)=C(O)[C@@]3(O)C(=O)C1=C2O [Minocycline hydrochloride] | 83.1 | 83.3
8 | Cc1cc(C(=O)NNCc2ccccc2)no1 [Isocarboxazid] | 98.7 | 85
9 | CCOC(=O)O[C@]1(C(=O)OCCl)CC[C@H]2[C@@H]3CCC4=CC(=O)C=C[C@]4(C)[C@H]3[C@@H](O)C[C@@]21C [Loteprednol etabonate] | 88.2 | 85
10 | COc1cccc2c1C(=O)c1c(O)c3c(c(O)c1C2=O)C[C@@](O)(C(C)=O)C[C@@H]3O[C@H]1C[C@H](N)[C@H](O)[C@H](C)O1 [Daunorubicin hydrochloride] | 69.8 | 7.37 (active)
11 | CN(C)CCOC(C)(c1ccccc1)c1ccccn1 (configuration not stated) [Doxylamine succinate] | 87.8 | 87.7
12 | CCSc1ccc2c(c1)N(CCCN1CCN(C)CC1)c1ccccc1S2 [Thiethylperazine dimalate] | 83.3 | 32.4 (active)
13 | Nc1ccc(/N=N/c2ccccc2)c(N)n1 [Phenazopyridine hydrochloride] | 88.3 | 48.1 (active)
14 | CC(C)c1nc(CN(C)C(=O)N[C@H](C(=O)N[C@@H](Cc2ccccc2)C[C@H](O)[C@H](Cc2ccccc2)NC(=O)OCc2cncs2)C(C)C)cs1 [Ritonavir] | 66.4 | 36.5 (active)
15 | Cc1cc(N)c2ccccc2[n+]1CCCCCCCCCC[n+]1c(C)cc(N)c2ccccc21 [Dequalinium dichloride] | 83.5 | 36.1 (active)
16 | N=C(N)NC(=N)NCCc1ccccc1 [Phenformin hydrochloride] | 83.8 | 83.6
17 | CC(Oc1c(Cl)cccc1Cl)C1=NCCN1 (configuration not stated) [Lofexidine] | 92.5 | 90.5
18 | CC(C)NC(=N)NC(=N)Nc1ccc(Cl)cc1 [Proguanil hydrochloride] | 100 | 106

Row | Compound | gametocyte viability (concentration: 1 µM) | gametocyte viability (concentration: 10 µM)
19 | CC(C)c1ccc2oc3nc(N)c(C(=O)O)cc3c(=O)c2c1 [Amlexanox] | 80 | 81.5
20 | C[C@]12CC[C@@H]3c4ccc(O)cc4CC[C@H]3[C@@H]1C[C@@H](O)[C@@H]2O [Estriol] | 94.6 | 92.2
21 | Cc1ccc(C)c(OCCCC(C)(C)C(=O)O)c1 [Gemfibrozil] | 86.7 | 88.3
22 | C=C1c2c(Cl)ccc(O)c2C(O)=C2C(=O)[C@]3(O)C(O)=C(C(N)=O)C(=O)[C@@H](N(C)C)[C@@H]3[C@@H](O)[C@H]12.O=C(O)c1cc(S(=O)(=O)O)ccc1O [Meclocycline sulfosalicylate] | 80.9 | 83.5
23 | CCCc1nc(C)c2c(=O)nc(-c3cc(S(=O)(=O)N4CCN(CC)CC4)ccc3OCC)[nH]n12 [Vardenafil] | 70.1 | 43.9 (active)
24 | N/C(=N\C(=O)c1nc(Cl)c(N)nc1N)NCc1ccccc1 [Benzamil hydrochloride] | 88.7 | 81.1
25 | COC1=C(OC)C(=O)C(CCCCCCCCCCO)=C(C)C1=O [Idebenone] | 88 | 86.8
26 | CC1=C(CC(=O)O)c2cc(F)ccc2/C1=C\c1ccc([S+](C)[O-])cc1 (configuration not stated) [Sulindac] | 88.6 | 82.7
27 | C#C[C@]1(O)CC[C@H]2[C@@H]3CCC4=CCCC[C@@H]4[C@H]3CC[C@@]21C [Lynestrenol] | 86 | 89.2
28 | CC(C)CN(C[C@@H](O)[C@H](Cc1ccccc1)NC(=O)O[C@H]1CO[C@H]2OCC[C@H]21)S(=O)(=O)c1ccc(N)cc1 [Darunavir] | 82.6 | 81.5
29 | C[C@H]1O[C@H](O[C@H]2[C@H](O)[C@@H](O)[C@@H](O[C@@H]([C@H](O)[C@@H](O)C=O)[C@H](O)CO)O[C@@H]2CO)[C@H](O)[C@@H](O)[C@@H]1N[C@H]1C=C(CO)[C@@H](O)[C@H](O)[C@H]1O [Acarbose] | 80.6 | 83.5
30 | CC(C)NCC(O)c1ccc(O)c(O)c1 (single isomer, unassigned; (+)) [(+)-Isoproterenol (+)-bitartrate salt] | 100 | 97.8
31 | CN(C)CCc1c[nH]c2ccc(C[C@H]3COC(=O)N3)cc12 [Zolmitriptan] | 83.8 | 81.7
32 | CN1CCCCC1CCN1c2ccccc2Sc2ccc([S+](C)[O-])cc21 (configuration not stated) [Mesoridazine besylate] | 88.9 | 88.7
33 | Clc1ccccc1CN1CCc2sccc2C1 [Ticlopidine hydrochloride] | 96 | 93.2
34 | CCN[C@H]1C[C@H](C)S(=O)(=O)c2sc(S(N)(=O)=O)cc21 [Dorzolamide hydrochloride] | 80.2 | 87.2
35 | C=C1/C(=C\C=C2/CCC[C@]3(C)[C@@H]([C@H](C)/C=C/[C@@H](O)C4CC4)CC[C@@H]23)C[C@@H](O)C[C@@H]1O [Calcipotriene] | 79.2 | 64.3
36 | CN(Cc1cnc2nc(N)nc(N)c2n1)c1ccc(C(=O)N[C@@H](CCC(=O)O)C(=O)O)cc1 (racemic) [Amethopterin (R,S)] | 80.3 | 83.6
